Screens: PubChem, National Center for Advancing Translational Sciences (NCATS)
Sampled rows, rich in hits. Any-hit rate of the full collection: about 7.8%.
HCMV antiviral: human cytomegalovirus inhibition; HFF cells, HCMV-luciferase reporter, 72 h; stronger effect = lower value; activity change, negative = inhibition, % at 57.5 µM; hit rate 4.5% among 410,000; AID 1259415; in the data active = activity change below about -60%; inconclusive = no clear call, values can overlap the other calls; inactive = above about -39%
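Inhibition of viral replication was scored as loss of reporter luminescence in HFFs infected with HCMV-luciferase (MOI 1 PFU/cell) for 72 h; compounds tested at 2 doses, normalized to buffer and Salinomycin controls.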
VACV Venus inh: vaccinia inhibition (Venus reporter) | Vaccinia virus Venus reporter expression, fluorescence | Potency, µM (highest dose often 36.5 µM), for the others: at the highest dose activity change, negative = inhibition, usual class: inhibitors | hit rate 0.46% among 330,000 | AID 720580; calls by dose curve; tested in A549 cells; also: potency is read from the fitted curve at half-maximal effect; nearly all actives have a fitted effect of over 30% in size
HCV inh: HCV inhibition; Potency, µM (doses to about 41.8 µM), without a hit: at the top dose activity change, negative = inhibition, actives largely listed as inhibitors; Huh7.5.1 HCVcc-Cre infection, luciferase reporter, 44 h; hit rate 3.4% among 340,000; AID 651820; active = well fitted inhibition curve with a large enough effect; inconclusive = small, poorly fitted or top-dose-only effect, or another doubt; inactive = no such curve, though single readings can be large or run the other way; also: potency is read from the fitted curve at half-maximal effect
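Whole-lifecycle infectious HCVcc-Cre system; cells 1,000/well, compound then virus (~0.5 moi) added 4 h after plating, 44 h culture. Luciferase read 15 sec following 15 min substrate incubation, room temp.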
Vaccinia mCherry: inhibitors of vaccinia virus infection (mCherry reporter signal). Vaccinia virus mCherry reporter infection, fluorescence. Potency, µM (highest dose often 36.5 µM), inactives show at the top dose activity change, negative = inhibition, most hits filed as inhibitors. hit rate 0.63% among 310,000. AID 720579; calls by dose curve; tested in A549 cells; also: potency is read from the fitted curve at half-maximal effect; nearly all actives have a fitted effect of over 35% in size
Lassa entry inh: blocks Lassa virus binding to or entry into cells | Lassa virus pseudotype entry inhibition, cell reporter | Potency, µM (top dose mostly 37.9 µM), for the others: at the top dose activity change, negative = inhibition, most hits filed as inhibitors | hit rate 1.2% among 300,000 | AID 540256; calls by dose curve; tested in HEK293 cells; also: potency is read from the fitted curve at half-maximal effect; nearly all actives have a fitted effect of over 50% in size
Marburg entry inh: Marburg virus entry inhibition; AID 540276; Marburg virus pseudotyped entry inhibition, cell reporter; Potency, µM (titrated, usually from 37.8 µM), without a hit: at the highest dose activity change, negative = inhibition, most hits filed as inhibitors; hit rate 1.8% among 300,000; calls by dose curve; tested in HEK293 cells; also: potency is read from the fitted curve at half-maximal effect
Active calls of the source: *; i = inactive; ? = inconclusive; · = not tested or not shown; + = active, no number; [ ] = another dose, or the depositor's remark. % is scaled to controls: 0 for no effect and ±100 for the full control effect.

SMILES	HCMV antiviral	VACV Venus inh	HCV inh	Vaccinia mCherry	Lassa entry inh	Marburg entry inh
CCN1CCN(C(=S)Nc2ccc3nc(N4CCN(C)CC4)cc(C)c3c2)CC1	?	13%	?	-25%	10µM*	?
Oc1ccc(/C=N/Nc2nc(-c3cccnc3)nc3ccccc23)c(O)c1	-26	-8%	11µM*	?	·	·
C[C@@H]1CN(C2CCN(C(=O)COc3ccccc3)CC2)C[C@H](C)O1	·	·	·	·	·	7%
Cc1cccc(NC(=O)c2ccc([N+](=O)[O-])s2)c1C	-66*	·	?	·	3%	-37%
COc1cc(NC(=O)CN2C(=O)CN(C)C(=O)c3ccccc32)cc(OC)c1OC	10	-5%	·	-4%	4%[46.1 µM]	·
OC(c1cc(-c2cccc(Cl)c2)nc2ccccc12)C1CCCCN1 (stereo not given)	-98*	-21%	?	?	?	11µM*
CN1CCN(C(CNC(=O)C(=O)Nc2cccc(Cl)c2)c2ccc3c(c2)OCO3)CC1 (stereo not given)	-24	-5%[7.34 µM]	·	-8%[7.34 µM]	-27%[46.1 µM]	·
CC(C)Cn1c(SCC#N)nc2ccccc2c1=O	-101*	-14%	-13%	-13%	1%	-20%
Cc1ccc(C(=O)CSC2=C(C#N)C(c3ccco3)C3=C(CC(C)(C)CC3=O)N2)cc1 (stereo not given)	-68*	-30%	?	?	?	?
CC(=O)N1CCc2c(sc3c2c(=O)n(-c2ccccc2Cl)c(=O)n3Cc2cccc(C)c2)C1	?	-3%	·	-22%	-38%[46.1 µM]	·
COc1ccc(NC(=O)C2Cc3c(-c4cccc(F)c4)ccnc3O2)cc1OC (stereo not given)	-76*	-20%	·	-3%	·	·
C[C@H](c1ccccc1)N1C[C@@H](COCc2ccccc2)Oc2cc(N3CC[C@H](O)C3)ccc2S1(=O)=O	-76*	-5%	·	i	·	·
COc1cc(CN2CCCC(n3cc(C(=O)N4CCCC4)nn3)C2)cc(OC)c1 (stereo not given)	·	-12%	·	-15%	·	·
Clc1ccc(-c2nnc(Sc3nc4ccccc4o3)c3ccccc23)cc1	-82*	?	-28%	14µM*	?	?
Cc1cc2nccc(-c3ccncc3)n2n1	-64*	-16%	-1%	-24%	34%[46.1 µM]	5%[46.1 µM]
CCO[C@H]1OC(C(=O)N2CCN(Cc3ccccc3)CC2)=C[C@@H](c2ccc(C(F)(F)F)cc2)[C@@H]1CCCO	-86*	?	?	i	·	·
COc1ccc2oc(=O)c(C(=O)NCc3ccc(C)cc3)cc2c1	-100*	·	9%	·	·	·
COc1cccc(-c2cnc(-c3ccncc3)nc2C2CCN(C(=O)Cc3csc(C)n3)CC2)c1	·	-9%	·	-13%	·	·
CCN1CCCC1CNC(=O)c1cnn(-c2nccc(-c3cc4ccccc4o3)n2)c1C1CC1 (stereo not given)	·	-23%	·	-23%	·	·
CC1=C(C(=O)OCc2ccccc2)N2C(=O)[C@@H](NC(=O)OCc3ccccc3)[C@H]2SC1	·	-13%	·	i	·	·
CCOC(=O)c1c(C)[nH]c(C=O)c1Cc1cccc(Cl)c1	-36	?	20%	-6%	6.3µM*	?
CCc1cc(C(=O)/C=C/c2cc3c(cc2C)OCCO3)c(O)cc1O	·	-28%	·	-32%	·	·
CCN1CCN(c2oc(/C=C/c3ccccc3OC)nc2C#N)CC1	-16	-9%	·	-14%	-19%[46.1 µM]	-1%[46.1 µM]
O=S(=O)(c1cccc2c(S(=O)(=O)N3CCCC3)cccc12)N1CCCC1	5	-6%	-1%	·	-14%	2%
CCOc1ccc(C(=O)Nc2ccc(C(=O)OCc3cc(=O)n4ccsc4n3)cc2)cc1	16	0%	·	-16%	-17%[46.1 µM]	·
SMILES	HCMV antiviral	VACV Venus inh	HCV inh	Vaccinia mCherry	Lassa entry inh	Marburg entry inh
CN(Cc1ccccc1)C(=O)C1CCC(CNS(=O)(=O)c2ccc3c(c2)CCCC(=O)N3)CC1 (stereo not given)	-6	-18%	·	-26%	-29%[46.1 µM]	·
O=c1cc2c(nn1Cc1c(Cl)cccc1Cl)-c1ccccc1CC2	-24	-18%	25µM*	-27%	0%	?
COc1ccc(NC(=O)c2cc(-c3cccc(OC)c3)on2)cc1	40	-13%	-20%	0%	?	23%[46.1 µM]
C/C(=N/NC(=O)CNC(=O)COc1ccccc1)c1ccco1	-63*	-8%	5%	-22%	-1%	?
COc1cccc2ccc(CN3CCC4(CC3)c3ccccc3[C@@H](NC(=O)c3ccccc3)[C@@H]4O)nc12	·	3%	·	-12%	·	·
Nc1ccc(N2CCN(c3ncc(C(F)(F)F)cc3Cl)CC2)c(C(F)(F)F)c1	-104*	-5%	·	-12%	-1%[46.1 µM]	6%[46.1 µM]
CC(=O)N1CN(C2CC(C)(C)NC(C)(C)C2)Cc2c1sc1c2CCCC1	-63*	0%	?	-19%	?	?
CCN1C(=O)C(Cc2nc3ccccc3c(=O)n2-c2ccc(OC)cc2)c2cc(C)ccc21 (stereo not given)	-11	-23%	·	-22%	0%[46.1 µM]	14%[46.1 µM]
Cc1ccc(Cl)cc1N1CCN(C(=O)c2cc3c(=O)n(C)c4ccccc4c3n2C)CC1	-79*	-25%	20%	?	·	·
Cc1onc(-c2ccccc2)c1C(=O)N1CCCC(C)(C(=O)NS(=O)(=O)C2CC2)C1 (stereo not given)	0	28%	·	12%	·	·
COc1cc2c(cc1OC)C(C)N(C(=O)c1cc3ccccc3o1)CC2 (stereo not given)	-29	·	10µM*	·	?	-27%
CCn1c(NC(=O)c2ccccc2)nc2ccccc21	52	-12%	7%	-6%	-1%	?
CCOc1ccccc1CNC(=O)c1cc2c(=O)n(Cc3ccco3)ccc2nc1C	-14	-16%	·	-14%	-11%[46.1 µM]	·
OC(C1=CC(=Cc2ccncc2)c2ccccc21)c1ccncc1 (stereo not given)	49	-14%	11µM*	-25%	-25%[46.1 µM]	?
C=CCN1CCCC1CNC(=O)c1cc2[nH]nnc2cc1OC (stereo not given)	-68*	-7%	5%	-10%	·	·
COc1cc2c(cc1OC)/C(=C/c1ccc(N(C)C)cc1)C=C2	·	-18%	·	-7%	·	·
Cc1ccc(Cn2ncc3c(N4CCN(c5ccc(C)cc5)CC4)ncnc32)cc1	?	-20%	?	-20%	0%	?
COc1ccc(CCNc2cc(C)nc3c(-c4ccc(Cl)cc4)cnn23)cc1OC	34	-22%	?	-27%	-4%	-11%
O=C(c1ccc2c(c1)N(Cc1ccc(F)cc1)C(=O)c1ccccc1S2(=O)=O)N1CCCCC1	43	-12%	·	-13%	-6%[46.1 µM]	-4%[46.1 µM]
Cc1ccc(/C=N/NC(=O)CSc2nnc(-c3ccccc3)n2-c2ccc(Cl)cc2)o1	-84*	-10%	?	-4%	-9%	-2%
COc1cc(NC(=O)CN2C(=O)CN(C)C2=O)c(C)cc1[N+](=O)[O-]	-2	2%	-24%	-3%	?	?
CCCCCCN1C[C@@H](n2cc(-c3ccc(F)cc3)nn2)[C@H](O)C[C@@H]1c1ccc(Cl)cc1	-95*	?	·	?	·	·
O=C(Nc1cccc(C(=O)OCc2cc(=O)n3c4c(sc3n2)CCCC4)c1)c1ccccc1	1	-10%	·	-9%	26%[46.1 µM]	·
Cc1cccc(C)c1Nc1ncnc(N)c1[N+](=O)[O-]	-23	-3%	7%	-10%	4%	16%
Nc1cc[n+](CC(=O)c2ccc3c(c2)OCCO3)cc1	-82*	·	?	·	?	-11%
CC(=O)C1=C(C)NC(SCC(=O)c2ccc(C)cc2)=C(C#N)C1c1ccco1 (stereo not given)	·	·	7.1µM*	·	·	·
